TRHR enhancer: qHTS for Small Molecule Agonists and Allosteric Enhancers of Human TRH Receptor: Primary Screen for Enhancers; 360,000 tested, 0.66% active; TRHR cells, fluo-8 calcium fluorescence, EC20 TRH enhancement; enhancement, % at 2 µM; Thyrotropin-releasing hormone receptor (Homo sapiens), P34981; AID 493056, 2011; in the data active = enhancement above about 30%; note: 0% is about no effect
Target sequence (P34981 whole entry, looked up): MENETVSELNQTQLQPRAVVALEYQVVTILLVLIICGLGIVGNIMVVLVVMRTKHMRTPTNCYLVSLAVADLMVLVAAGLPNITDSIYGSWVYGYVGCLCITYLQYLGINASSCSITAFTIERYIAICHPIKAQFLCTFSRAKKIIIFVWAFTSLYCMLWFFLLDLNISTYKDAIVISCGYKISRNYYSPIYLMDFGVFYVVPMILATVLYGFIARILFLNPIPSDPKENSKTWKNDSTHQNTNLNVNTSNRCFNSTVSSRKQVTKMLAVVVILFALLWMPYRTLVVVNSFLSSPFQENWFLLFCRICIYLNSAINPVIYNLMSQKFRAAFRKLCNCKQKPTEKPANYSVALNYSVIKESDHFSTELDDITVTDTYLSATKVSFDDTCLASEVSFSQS
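TRHR-expressing cells loaded with fluo-8 calcium dye were read kinetically (ex 480/em 530) during compound addition, then stimulated with an EC20 of TRH (10 nM final). Enhancement of the Gq-mediated intracellular calcium response was scored.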
D1 ag: Allosteric Agonists of the Human D1 Dopamine Receptor: qHTS; 360,000 tested, 1% active; activation, % at 2 µM; HEK293 T-REx D1 cells, calcium flux, agonist mode; D(1A) dopamine receptor (Homo sapiens), P21728; note: 0% is about no effect
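Tetracycline-induced HEK293 TREx D1 cells, force-coupled to calcium signalling, were dye-loaded with a no-wash calcium kit. Compound was pin-added after a 10 s baseline. Fluorescence was read kinetically at 1 cycle/s for 180 s, with calcium rises flagged as agonism.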
D1 PAM: Potentiators of Human D1 Dopamine Receptor: qHTS; D(1A) dopamine receptor (Homo sapiens), P21728; HEK293 TREx D1 cells, calcium flux, dopamine EC20 potentiation; potentiation, % at 10 µM; 360,000 tested, 0.036% active; AID 504651, 2011; in the data active = potentiation above about 30%; note: 0% is about no effect
D1 antag: Antagonist of Human D 1 Dopamine Receptor: qHTS. D(1A) dopamine receptor (Homo sapiens), P21728. HEK293 TREx D1 cells, calcium flux, dopamine EC80; active compounds read low. activity change, negative = inhibition, % at 10 µM. 360,000 tested, 3.2% active. AID 504652, 2011; in the data active = activity change below about -30%; note: % is set by controls: 0 for no effect and ±100 for the full control effect
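HEK293 T-REx cells expressing inducible, force-coupled D1 receptor; no-wash Ca dye, 30–90 min RT. Cmpd → 180 s read at 1 Hz → EC80 DA → 180 s read.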
TRHR ag: qHTS for Small Molecule Agonists and Allosteric Enhancers of Human TRH Receptor: Primary Screen for Agonists; Thyrotropin-releasing hormone receptor (Homo sapiens), P34981; TRHR cells, calcium flux fluo-8, FDSS agonist mode; activation, % at 2 µM; 360,000 tested, 0.18% active; AID 493084, 2011; note: 0% is about no effect
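Steps: seed TRHR cells overnight; add fluo-8 no-wash Ca dye, RT 30 min–1.5 h; record 10 s baseline; pin-transfer compounds; monitor fluorescence 1 cycle/s for the agonist window. Calcium increases flag candidate agonists.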
Starred values were filed as active, the others as inactive. Hits are enriched below; roughly 4.7% of the tested compounds scored in any of these assays. Cut-off read from the data, not from the text of the source, unless noted: active = activation above about 30%; inactive = the rest.

CC(C)CC(NC(=O)C1CCC(C)CC1)C(=O)Nc1ccccn1 (stereo unspecified) was read as TRHR enhancer -12, D1 ag 0, D1 PAM -7, D1 antag -32* and TRHR ag 0.
For CCOc1ccc(OCC(=O)Nc2ccc(S(N)(=O)=O)cc2)cc1 the results were TRHR enhancer 1, D1 ag 2, D1 PAM -5, D1 antag -34* and TRHR ag -1.
Screening CCOC(=O)N1CCC2(CC1)OC(=O)C(C)=C2C(=O)NCc1ccc(C)cc1 returned TRHR enhancer -3, D1 ag -1, D1 PAM -2, D1 antag -4 and TRHR ag 0.
`CCCCN1C(=O)C(NC(=O)c2ccc(C(C)(C)C)cc2)(C(F)(F)F)C(C(=O)OC)=C1C` (stereo unspecified) gave TRHR enhancer -3, D1 ag 58*, D1 PAM 5, D1 antag 4 and TRHR ag -1.
Screening CCCCCC[N+](C)(C)CC/C=C1/c2ccccc2Sc2ccc(Cl)cc21 returned TRHR enhancer 5, D1 ag 0, D1 PAM -3, D1 antag -38* and TRHR ag -1.
For COc1ccc(CSC(=N)N)cc1[N+](=O)[O-] the results were TRHR enhancer 6, D1 ag 3, D1 PAM 4, D1 antag 3 and TRHR ag 1.
For C=C(C)Cn1c(SCC(=O)Nc2cccc(Cl)c2)nc2sc3c(c2c1=O)CCCC3 the results were TRHR enhancer 0, D1 ag 4, D1 PAM 0, D1 antag -3 and TRHR ag -1.
COc1ccc(CC(=O)NCC(c2ccc(Cl)cc2)N2CCOCC2)cc1 (stereo unspecified) was read as TRHR enhancer -2, D1 ag -3, D1 PAM -1, D1 antag -43* and TRHR ag 0.
Cc1c(Cl)cccc1-c1ccc(CNCCSc2nnnn2-c2ccccc2)o1 was read as TRHR enhancer 3, D1 ag 8, D1 PAM 4, D1 antag 0 and TRHR ag 2.
`O=C(Nc1ccc(N2CCOCC2)c(F)c1)c1cccs1` gave TRHR enhancer -4, D1 ag 0, D1 PAM -7, D1 antag -38* and TRHR ag 0.
`CC(C)Cc1nc(SCC(=O)NCC2CCCO2)c2c(=O)n(C)c(=O)n(C)c2n1` (stereo unspecified) gave TRHR enhancer -15, D1 ag 3, D1 PAM -14, D1 antag -92* and TRHR ag 0.
O=C(CSc1nccc(=O)[nH]1)Nc1ccc(F)c(Cl)c1 was read as TRHR enhancer -4, D1 ag 0, D1 PAM -2, D1 antag 0 and TRHR ag 1.
Screening Cc1ccccc1OCC(=O)OCc1cc(=O)n2nc(C3CC3)sc2n1 returned TRHR enhancer 3, D1 ag 4, D1 PAM -5, D1 antag 17 and TRHR ag 0.
`COc1cccc(-c2cccc(NC(=O)C3CCN(C4CCOCC4)CC3)c2)c1` gave TRHR enhancer 3, D1 ag 3, D1 PAM -3, D1 antag -22 and TRHR ag -1.
C=CCn1c(-c2cc3cccc(OC)c3o2)n[nH]c1=S was read as TRHR enhancer -5, D1 ag 1, D1 PAM -2, D1 antag -6 and TRHR ag 0.
O=C(CSc1nccc(=O)[nH]1)Nc1ccc2c(c1)OCCO2 was read as TRHR enhancer 4, D1 ag 1, D1 PAM -1, D1 antag -58* and TRHR ag 1.
O=C(Nc1ccc(F)cc1)c1cccc(N2C(=O)C3C4C=CC(C5CC45)C3C2=O)c1 (stereo unspecified) was read as TRHR enhancer -8, D1 ag 13, D1 PAM -2, D1 antag -38* and TRHR ag 0.
`Cc1cc(C)cc(OCC(=O)Nc2nc3c(s2)CC(C(C)(C)C)CC3)c1` (stereo unspecified) gave TRHR enhancer 1, D1 ag 8, D1 PAM -1, D1 antag -75* and TRHR ag -1.
O=c1ccc2cc(S(=O)(=O)NCc3ccc(Cl)cc3)ccc2[nH]1 was read as TRHR enhancer 1, D1 ag 0, D1 PAM 0, D1 antag 7 and TRHR ag 0.
For Fc1ccc(CSc2ncnc3c2oc2ccccc23)cc1 the results were TRHR enhancer 9, D1 ag 4, D1 PAM -2, D1 antag 2 and TRHR ag 0.
`Cc1cc2c(s1)c1cnn(Cc3ccc(F)cc3Cl)c(=O)c1n2C` gave TRHR enhancer 4, D1 ag 4, D1 PAM 2, D1 antag -5 and TRHR ag 0.
COc1cccc(C(=O)NCCc2csc3nc(-c4ccccc4F)nn23)c1OC was read as TRHR enhancer 35*, D1 ag 0, D1 PAM 4, D1 antag 5 and TRHR ag 0.
Screening CN(C)c1ccc(C(CNS(=O)(=O)c2ccc(F)cc2)N2CCOCC2)cc1 (stereo unspecified) returned TRHR enhancer -5, D1 ag -1, D1 PAM 2, D1 antag -3 and TRHR ag 0.
COc1ccc(-n2c(=O)c3c(c4cc(OC)ccc4n3C)n(C)c2=O)cc1 was read as TRHR enhancer 1, D1 ag -1, D1 PAM 5, D1 antag 13 and TRHR ag 1.
Screening Cc1nc2c3ccccc3nc(NNC(=O)CCC(=O)O)n2n1 returned TRHR enhancer -6, D1 ag 3, D1 PAM -2, D1 antag -6 and TRHR ag 0.
`CN1c2ccccc2-c2nc(SCC(=O)Nc3ccccc3C(F)(F)F)ncc2S1(=O)=O` gave TRHR enhancer -1, D1 ag 2, D1 PAM -3, D1 antag -9 and TRHR ag 0.
`Cc1ccc(NC(=O)c2cc3ccccc3oc2=N)cc1` gave TRHR enhancer 15, D1 ag 4, D1 PAM 3, D1 antag 9 and TRHR ag 5.
For CCOC(=O)CC(N)c1ccc(OC)cc1 (stereo unspecified) the results were TRHR enhancer -7, D1 ag -2, D1 PAM -10, D1 antag -69* and TRHR ag 0.

Source: PubChem BioAssay
